GPR151 activ = activators of human GPR151; 1% of 650,000 active; PathHunter beta-arrestin GPR151 cells, luminescence; AID 1508602; activation, % at 11.2 µM; in the data active means activation above about 4.9%;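 further: 0% = median of compound wells and 100% = cells with positive control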
TEAD-YAP block = TEAD-YAP interaction inhibition | inhibition, % at 9.12 µM | 1.4% of 640,000 active | HEK-TIYL cells, TEAD-Gal4/YAP UAS-luciferase luminescence; in the data active means inhibition above about 32%;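 further: 0% = median of test compound wells and 100% = reference inhibitor wells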
MITF inh = human MITF inhibition, primary screen; O75030; AlphaScreen MITF homodimerization, bead proximity signal; 0.91% of 650,000 active; inhibition, % at 2.6 µM; in the data active means inhibition above about 50%;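 further: 0% = vehicle wells with protein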
Target sequence (O75030 whole entry, looked up): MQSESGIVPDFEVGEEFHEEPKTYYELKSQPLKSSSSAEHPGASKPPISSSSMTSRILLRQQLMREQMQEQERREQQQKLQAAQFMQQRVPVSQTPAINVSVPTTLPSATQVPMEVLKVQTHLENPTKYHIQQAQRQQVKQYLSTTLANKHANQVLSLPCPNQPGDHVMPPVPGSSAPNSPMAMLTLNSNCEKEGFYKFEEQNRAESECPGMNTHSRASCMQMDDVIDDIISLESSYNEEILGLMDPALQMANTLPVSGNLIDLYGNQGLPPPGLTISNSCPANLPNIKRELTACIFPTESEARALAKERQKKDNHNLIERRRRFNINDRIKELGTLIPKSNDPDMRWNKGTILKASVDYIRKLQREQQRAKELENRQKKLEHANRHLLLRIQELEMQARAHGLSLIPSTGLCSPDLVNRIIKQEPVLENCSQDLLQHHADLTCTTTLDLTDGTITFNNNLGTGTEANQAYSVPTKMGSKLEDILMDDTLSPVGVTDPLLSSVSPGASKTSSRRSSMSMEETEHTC
FBW7 activator = human FBW7 E3 ligase activation, primary screen. 0.13% of 650,000 active. normalized activity (activation), % at 26.1 µM. Q969H0. AlphaScreen FBW7–phospho-cyclin E peptide binding, activator screen; in the data active means normalized activity above about 1.9%;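 further: purified mutant Fbw7 with reduced substrate affinity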
GPR151 conf act = confirmation of human GPR151 activators; activation, % at 11.2 µM; shares compounds with GPR151 activ; 6,700 tested, under 10 active; GPR151 PathHunter beta-arrestin cells, luminescence, 90 min; % of EA-reagent control over plate median;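 active means mean percent activation across replicates above the confirmation screen cutoff of 4.91%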
GPR119 counter = GPR119 activation, counter-screen for GPR151 activators; shares compounds with GPR151 activ; GPR119 PathHunter beta-arrestin cells, luminescence, 90 min; 0 = compound-well median, 100 = enzyme-acceptor control; activation, % at 11.2 µM; 0.3% of 6,700 active;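 active means mean percent activation in the counterscreen above 29.09%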;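 further: counterscreen on off-target GPR119 to flag nonselective hits from the GPR151 activator screen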
Active calls of the source: *; . = not tested or not shown; ! = a repeat was not active. Compounds with a hit are over-represented: about 3.5% of the library has one in this group of screens.

SMILES | GPR151 activ | TEAD-YAP block | MITF inh | FBW7 activator | GPR151 conf act | GPR119 counter
O=C(Cn1cc2c(n1)CCCC2)NCCCN1CCN(C2CCCCC2)CC1 | 5.0* | 6 | 14 | 0 | 1 | 11
CC(C)c1ccc(Nc2nc(CC(=O)O)cs2)cc1 | 1 | -20 | -4 | 0 | . | .
Oc1ccc(N2CCN(Cn3cnc4ccccc43)CC2)cc1 | -1 | 4 | -4 | 0 | . | .
Cc1nnc(SCC(=O)Nc2nc3c(s2)CC(C)CC3)s1 (stereo not drawn) | 0 | -16 | 2 | 0 | . | .
CC(C)N(Cc1nc(-c2ccccc2)no1)C(=O)CCCN1C(=O)c2ccccc2C1=O | 11* | 9 | 14 | 0 | 0 | -4
CC(NC(=O)Nc1ccc(Cl)cc1)c1nc(-c2ccncc2)n[nH]1 (stereo not drawn) | -1 | 9 | 9 | 0 | . | .
COc1ccc(NS(=O)(=O)c2ccc(Br)c(C(=O)Nc3ccccc3)c2)cc1 | 6.2* | 0 | 3 | 0 | 0 | 12
Cc1cc(F)ccc1NC(=O)CCNc1c(N2CCCC2)c(=O)c1=O | 5.0* | -3 | 14 | 0 | 0 | -13
Cc1cccc(-n2nc3c(c2NC(=O)c2ccc(S(=O)(=O)N4CCOCC4)cc2)CS(=O)(=O)C3)c1C | 1 | -1 | -4 | 0 | . | .
CCC(=O)Nc1cccc(NC(=O)COc2ccc([N+](=O)[O-])cc2)c1 | 12* | 3 | 8 | 0 | 0 | -2
CC(Oc1ccc(Br)cc1)C(=O)Nc1ccc(C(N)=O)cc1 (stereo not drawn) | 5.7* | 8 | -7 | 0 | 0 | -2
COc1ccc(CN2CCN(S(=O)(=O)c3ccc(Cl)cc3)CC2)c(OC)c1OC | 1 | -4 | 5 | 0 | . | .
CC1(C)Cc2nc3sc4c(SCC(=O)N5CCOCC5)ncnc4c3cc2CO1 | 5.9* | -5 | -17 | 0 | 0 | -9
Cn1nnnc1Sc1ccc(C(N)=O)cc1[N+](=O)[O-] | 2 | -4 | 5 | 0 | . | .
CCCCCCCCCCCCCCCCOP(=O)(O)OCC[N+](C)(C)C | 11*! | 5 | -13 | 0 | 0 | 6
C=CCn1c(SCC(=O)Nc2ccccc2F)nc2sc3c(c2c1=O)CCC(C)C3 (stereo not drawn) | 8.7* | 7 | 2 | 0 | 0 | -9
CCN(CC)CCN1C(=O)C(O)=C(C(=O)c2cc3ccccc3o2)C1c1ccc(C)o1 (stereo not drawn) | 6.1* | -7 | -20 | 0 | 0 | -6
c1ccc(-n2ncc3c(Nc4cccc5ccccc45)ncnc32)cc1 | 5.7* | -2 | 16 | 0 | -1 | -8
O=C(/C=C/c1ccco1)NC(=S)Nc1ccc(S(=O)(=O)Nc2nccs2)cc1 | -1 | 0 | 26 | 0 | . | .
Cc1sc2nc(COc3ccccc3)nc(NCCNC(=O)CCl)c2c1C | 0 | 19 | 3 | 0 | . | .
CCOC(=O)c1[nH]c(C)c(C(=O)NCc2ccc(C)cc2)c1C | 1 | -1 | -5 | 0 | . | .
Cc1ccc(CNC(=O)COc2ccccc2C)cc1 | 7.4* | 6 | -7 | 0 | 1 | 0
CCc1ccc(N2C(=O)C(Cl)=C(Nc3ccc(C(=O)N4CCCC4)cc3)C2=O)cc1 | 5.2* | 18 | 8 | 0 | 0 | -5
CCn1c(Cc2ccccc2)nnc1SCC(=O)N1CCCCC1 | 6.3* | 2 | 7 | 0 | 0 | 4
Cn1c(Nc2cc(C(=O)NC3CC3)ccn2)nc2ccccc21 | 0 | 2 | -1 | 0 | . | .
SMILES | GPR151 activ | TEAD-YAP block | MITF inh | FBW7 activator | GPR151 conf act | GPR119 counter
Cc1[nH]c2ccccc2c1/C=N/Nc1ccccc1[N+](=O)[O-] | 6.9* | -54 | 40 | 0 | 0 | 9
CCOc1cc(C=C2C(=O)c3ccccc3C2=O)ccc1OC(C)=O | 10* | 15 | 6 | 0 | -1 | -16
Nc1ccc2c(c1)S(=O)(=O)c1cc(N)ccc1O2 | 7.4* | -59 | 3 | 0 | 0 | -6
Cc1[nH]n(-c2ccccc2)c(=S)c1/C=N/c1ccccn1 | 5.9* | 6 | -8 | 0 | 0 | 5
O=C1/C(=C/c2cccnc2)CC/C1=C\c1cccnc1 | 6.5* | 16 | 1 | 0 | 1 | 4
Cc1cc(C)nc(NC(=O)Cc2ccc(F)cc2)n1 | 13* | -6 | -1 | 0 | 0 | -3
COc1ccc(CCN2C(=O)CCC2(C)C(=O)NC2CCCCCC2)cc1OC (stereo not drawn) | 0 | 6 | 9 | 0 | . | .
O=C/C(=C\Nn1cnnc1)c1nc2ccccc2o1 | 15* | 2 | 13 | 0 | 0 | -7
CC(=O)C1=C(O)C(=O)N(CCN2CCOCC2)C1c1cccnc1 (stereo not drawn) | 0 | -10 | 9 | 0 | . | .
CCOc1ccc(NC(=O)CSc2cn(Cc3cccc(F)c3)c3ccccc23)cc1 | 18* | -5 | 11 | 0 | 0 | 4
CO[C@@H]1COC(=O)C/C=C/[C@H](C)[C@H](OC)COC(=O)[C@H](C)COC(=O)C/C=C/[C@@H]1C | 5.1* | . | -1 | 0 | 1 | 6
Cc1cc(NC(=O)c2cccs2)cc(C)c1OCC(=O)N1CCOCC1 | 5.2* | -16 | -11 | 0 | 0 | -2
O=C(C(=O)N1CCN(Cc2ccc3c(c2)OCO3)CC1)N1CCN(Cc2ccc3c(c2)OCO3)CC1 | -2 | 2 | -11 | 1 | . | .
CCCOC(=O)C1=C(C)NC2=C(C(=O)CC(C)(C)C2)C1c1ccc(O)c(OCC)c1 (stereo not drawn) | 2 | 2 | -4 | 0 | . | .
Cn1c(=O)[nH]c(=O)c2c1nc(NCc1ccccc1)n2Cc1ccccc1 | 0 | -2 | 6 | 0 | . | .
COc1ccccc1N1CCN(Cc2cccc(OC)c2OC)CC1 | 0 | 7 | 23 | 1 | . | .
COC(=O)CN1C(=O)S/C(=C/c2ccco2)C1=O | 7.0* | 2 | 20 | 0 | 2 | -13
CC(C)NC(=O)Cn1c(SCC(=O)N2CCCCC2C)nc2ccccc21 (stereo not drawn) | 0 | -2 | 3 | 0 | . | .
CCN(CC)S(=O)(=O)c1ccc(S(=O)(=O)c2ccc(S(=O)(=O)N(CC)CC)cc2)cc1 | 5.9* | 5 | -2 | 0 | -1 | -1
O=C(O)COc1ccc(/C=N/NC(=O)Cn2nnc(-c3ccccc3Cl)n2)cc1 | 7.8* | 3 | 19 | 1 | 0 | -11
Cc1ccc(O)c2nc(/C=C/c3ccccc3N)ccc12 | 1 | -63 | -23 | 0 | . | .
CC[C@@H](C(=O)[C@@H](C)[C@@H](O)[C@H](C)[C@@H]1O[C@@H]([C@@H](CC)C(=O)O)CC[C@@H]1C)[C@H]1O[C@]2(C=C[C@@H](O)[C@]3(CC[C@@](C)([C@H]4CC[C@](O)(CC)[C@H](C)O4)O3)O2)[C@H](C)C[C@@H]1C | 11*! | 78*! | -4 | 0 | 0 | 6
COc1cc(Nc2ncc(C)c(NCc3cccnc3)n2)cc(OC)c1OC | 2 | -13 | 20 | 0 | . | .
CCOc1ccc(CN2CCN(S(=O)(=O)CC)CC2)cc1OC | -1 | -5 | 37 | 0 | . | .
NC(=O)CSc1nnc(Cc2ccccc2)n1-c1ccc(F)cc1 | 6.0* | 5 | -3 | 0 | 1 | -7
Cc1cccc(NC(=O)CN2C(=O)N/C(=C/c3ccc(Br)cc3)C2=O)c1 | -1 | 14 | 4 | 0 | . | .
